92 compounds from PubChem BioAssay AID449762 (Southern Research Specialized Biocontainment Screening …, 2010) can be followed below.

About 1,900 (0.58%) of roughly 330,000 compounds were called active. Inconclusive results (about 4%) are left out. Not all results are given here. Potency and affinity values are given separately. Unmarked numbers belong to inactive results. No stated cut-off is given here; in the data, inconclusive means inhibition above about 70% without an active follow-up result; inactive means below that.

This test is described as follows: M. tuberculosis growth inhibition, HTS (AID 449762).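 Further: bacterial growth assessed after seven days of incubation.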 Conditions: M. tuberculosis H37Rv growth inhibition, 7H9 media; at 25 µM; stronger effect = higher value.
With `CC(C)(C)c1ccc(-c2nnc(SCC(=O)NC3CCS(=O)(=O)C3)n2N)cc1` (configuration not stated), the inhibition was 1.59%.

For the compound `COc1cc(CC(=O)OCC(=O)Nc2ccc3c(c2)OCO3)cc(OC)c1OC`, the inhibition is 0.09%.

For the compound `COc1ccc(C2=NOC(Cn3nc(C(=O)O)cc3-c3ccccc3)C2)cc1` (configuration not stated), the inhibition was -10.9%.

Consider `O=C(Cn1ccc2ccccc2c1=O)NCCC(=O)N1CCN(c2ccccc2)CC1`, for which the inhibition is 2.9%.

For the compound `O=C(CSc1nc(=O)n(CCCN2CCOCC2)c2c1CCCC2)Nc1ccc(F)cc1`, the inhibition was -5.62%.

For `Cc1cccc(C)c1NC(=O)N1CCCCCCC1`, the inhibition was -5.98%.

Turning to `C#CCOCCOCCOCCNc1nc(N2CCN(C(=O)CCCCCCCCCCNC(=O)[C@H](CCCCN)n3cc(CCO)nn3)CC2)nc(N2CCN(C(=O)CCCCCCCCCCNC(=O)[C@H](CCCCN)n3cc(CCCC(=O)O)nn3)CC2)n1`, the inhibition is 24.8%.

As for `C#CCOCCOCCOCCNc1nc(N2CCN(C(=O)CCCCCCCCCCNC(=O)[C@H](CCCCN)n3cc(CCCC(=O)O)nn3)CC2)nc(N2CCN(C(=O)CCCCCCCCCCNC(=O)[C@H](CCCCN)n3cc(CCCC(=O)O)nn3)CC2)n1`, the inhibition is -1.93%.

`CC(C)CNC(=O)COC(=O)C1c2ccccc2Oc2ccccc21`: the inhibition was 9.4%.

As for `N#CCC(=O)Nc1ccc(C(=O)OCC(=O)c2ccc3c(c2)OCCO3)cc1`, the inhibition is -4.26%.

Turning to `CCC(C(=O)Nc1ccc(OC)c(Cl)c1)c1ccccc1` (configuration not stated), the inhibition is -3.28%.

Consider `O=C(CSc1ccc(-c2cccnc2)nn1)Nc1ccc(Br)cc1`, for which the inhibition is -0.4%.

`Cc1nonc1OCCNCCNc1ccc([N+](=O)[O-])cc1Cl`: the inhibition was 10.9%.

`COc1ccccc1NC(=O)CN1CCN(CC(=O)Nc2ccc(OC)c(OC)c2)CC1`: the inhibition is -1.32%.

As to `COc1ccc(NC(=O)CN2CCN(CC(=O)Nc3ccc4c(c3)OCO4)CC2)cc1`, the inhibition was -4.59%.

For `CCOC(=O)c1c(C=O)c2ccccc2n1Cc1ccccc1F`, the inhibition was 0.55%.

Consider `N#CC1=C(N)Oc2n[nH]c(-c3cccs3)c2C1c1ccccc1C(=O)O` (configuration not stated), for which the inhibition was -1.81%.

As for `CCN(CC)C(=O)CC(c1ccc(OC)cc1)c1c(O)cc(OC)cc1OC` (configuration not stated), the inhibition was -3.84%.

Consider `CCN(C(=O)COC(=O)c1[nH]c(=O)[nH]c(=O)c1N)c1ccccc1`, for which the inhibition is -1.59%.

As for `C(=N\Nc1nc(Nc2ccccc2)nc(Nc2ccccc2)n1)/c1cccnc1`, the inhibition was 11.1%.

Turning to `C(=N\Nc1nc(Nc2ccccc2)nc(Nc2ccccc2)n1)/c1ccncc1`, the inhibition was 0.63%.

Consider `CC(=O)c1c(O)cc(C)n(-c2ccc(F)cc2)c1=O`, for which the inhibition was -1.89%.

For the compound `Cc1ccccc1NC(=S)N1CCCC(c2nc3ccccc3[nH]2)C1` (configuration not stated), the inhibition is 0%.

As to `Cc1[nH]n(S(=O)(=O)c2ccccc2)c(=O)c1N=Nc1cccc(Cl)c1`, the inhibition is 0.21%.

For `Cc1[nH][nH]c(=O)c1N=Nc1ccccc1Cl`, the inhibition was -0.87%.

For the compound `COc1cccc(CNC(=O)Cn2ccc([N+](=O)[O-])n2)c1`, the inhibition was -0.85%.

Take `CCC(=O)Nc1ccc2c(c1)nc(CCNC(=O)c1ccco1)n2C`: the inhibition was 2.89%.

With `CS(=O)(=O)c1ccc2nc(NC(=O)c3cccc(NS(=O)(=O)c4ccc(F)c(F)c4)c3)sc2c1`, the inhibition was 60.6%.

Take `CS(=O)(=O)c1ccc2nc(NC(=O)c3ccc(NS(=O)(=O)c4ccc(F)c(F)c4)cc3)sc2c1`: the inhibition is -0.5%.

`CCN(CC)S(=O)(=O)c1ccc(N2CCOCC2)c(NS(=O)(=O)c2ccc(C(C)C)cc2)c1`: the inhibition is -4.72%.

With `Cc1ccc([C@@H]2CC=C(C(=O)O)[C@H](c3ccc(F)cc3)N2S(=O)(=O)c2ccccc2C)cc1`, the inhibition is 0.59%.

Take `O=C1CCCC(=O)N1c1ccc(F)cc1`: the inhibition is -3.22%.

In the case of `CCCCN1C(=O)c2ccc(C(=O)Nc3cccnc3)cc2C1=O`, the inhibition is 48.5%.

Regarding `CC1=C(/C=C/C(C)=C/C=C/C(C)=C\C(=O)O)C(C)(C)CCC1`, the inhibition is 69.3%.

Consider `CC1=C(/C=C/C(C)=C/C=C/C(C)=C/C(=O)O)C(C)(C)CCC1`, for which the inhibition is 26.5%.

As for `N#Cc1ccc(C23CC4CC(CC(C4)C2)C3)[nH]c1=O`, the inhibition was 12.1%.

As to `O=c1cc(C23CC4CC(CC(C4)C2)C3)[nH][nH]1`, the inhibition is 4.36%.

As to `Cc1cnc(CN(C)C(=O)CC2C(=O)NCCN2CCCc2ccccc2)[nH]1` (configuration not stated), the inhibition was -8.51%.

In the case of `Cc1nn(C(C)C(=O)NCc2ccccc2F)c(=O)c2nn(-c3ccccc3)c(C)c12` (configuration not stated), the inhibition was 0.01%.

Consider `CCN1C(=O)[C@H]2[C@@H](c3ccc(-c4ccc(Cl)c(Cl)c4)cc3)N[C@@](Cc3ccccc3)(C(=O)OC)[C@H]2C1=O`, for which the inhibition is 4.89%.

In the case of `COc1ccccc1N1CCN(CC(=O)Nc2nccs2)CC1`, the inhibition was 6.27%.

With `Cc1ccccc1N1CCN(CC(=O)Nc2nccs2)CC1`, the inhibition is 6.57%.

Turning to `O=C(CC(=O)NC1CCCCC1)N/N=C/c1ccccc1F`, the inhibition is 7.41%.

As to `CCOC(=O)CNC(=O)c1cnc(Nc2ccccc2OC)c2ccccc12`, the inhibition is 2.72%.

`O=C(O)Cc1c(-c2ccccc2Cl)c2cc(Br)ccc2[nH]c1=O`: the inhibition is 0.9%.

With `O=C(NNc1nc(-c2ccc(F)cc2)cs1)c1ccccc1`, the inhibition was 1.95%.

Regarding `N#Cc1ccc(-c2csc(NNC(=O)c3ccccc3)n2)cc1`, the inhibition is 1.66%.

In the case of `Cc1cc(C)c(C#N)c(SCCS(=O)(=O)c2ccc(C(C)(C)C)cc2)n1`, the inhibition was 1.43%.

`CCC(=O)CCC(=O)c1ccc2ccccc2c1`: the inhibition was 9.13%.

As to `O=C1C=C(O)c2c(O)cccc2C1=O`, the inhibition was -6.54%.

With `COc1cccc2c1C(=O)C=C(C)C2=O`, the inhibition is -8.66%.

With `CC(=O)NC12CC3CC(C1)CC(C(=O)Nc1c(C)n(C)n(-c4ccccc4)c1=O)(C3)C2`, the inhibition is -13%.

As for `COc1ccc(NC(=O)CSc2nnnn2-c2ccc(F)cc2)cc1`, the inhibition is -7.12%.

Regarding `C[C@@]12C(=O)N(CCO)CC(=O)N1[C@H](/C=C/c1ccccc1)[C@@H]1C(=O)N(c3ccccc3)C(=O)[C@@H]12`, the inhibition was -1.57%.

For the compound `CC(=O)OCC1(C)CN(c2ccccc2)N(C(=O)c2ccc(F)cc2)C1=O` (configuration not stated), the inhibition is 37.7%.

In the case of `CC1(C)CN(c2cccc(C#N)c2)C1=O`, the inhibition is -3.52%.

Consider `COc1cccc(CN(C(=O)c2ccccc2Br)C2CCS(=O)(=O)C2)c1` (configuration not stated), for which the inhibition was -0.47%.

In the case of `CC1(C)CC(=O)C2=C(C1)NC(Nc1nc3ccccc3o1)=NC21CCCCC1`, the inhibition was -1.05%.

For `CC1(C)CC(=O)C2=C(C1)NC(Nc1nc3ccccc3o1)=NC21CCCC1`, the inhibition is -11%.

Turning to `O=C(CN1C(=O)c2ccccc2S1(=O)=O)NC1CC2CCC1C2` (configuration not stated), the inhibition was -4.11%.

Take `CN1CCN(c2ccc(NC(=O)CN3CCOCC3)cc2F)CC1`: the inhibition is -4.73%.

On to `CC(C)CNC(=S)NC(=O)c1ccc([N+](=O)[O-])cc1`, for which the inhibition is 11.6%.

In the case of `C=CCNC(=S)NC(=O)c1csc([N+](=O)[O-])c1`, the inhibition is 18.2%.

For the compound `CCn1c(SCC(=O)N/N=C/c2ccccc2OCC(=O)O)nnc1-c1ccc(OC)cc1`, the inhibition is 1.34%.

Consider `Oc1ccc(CN2CCN(Cc3ccccc3)CC2)c2cccnc12`, for which the inhibition is 14.4%.

For the compound `OCc1ccc(O)c2ncccc12`, the inhibition was 52.4%.

In the case of `Cc1cccc(NCc2ccc(O)c3ncccc23)c1`, the inhibition was 14.1%.

Take `Oc1ccc(CNc2ccc(F)cc2)c2cccnc12`: the inhibition was -1.78%.

For `Cc1cccnc1NCc1ccc(O)c2ncccc12`, the inhibition is 51.8%.

On to `Cc1ccccc1NCc1ccc(O)c2ncccc12`, for which the inhibition is 2.36%.

Regarding `Oc1ccc(CN2CCCc3ccccc32)c2cccnc12`, the inhibition was -5.25%.

Regarding `Oc1ccc(CNc2ccccc2)c2cccnc12`, the inhibition was -3.76%.

Take `COc1ccc(S(=O)(=O)N(Cc2ccc(OC)c(OC)c2)Cc2ccco2)cc1`: the inhibition is 12.4%.

As to `O=C1NNC(=O)C1c1ccccc1`, the inhibition is 0.86%.

With `COc1cccc(C2[C@H](C)C3(CCN2C)OCCO3)c1` (some centres not stated), the inhibition was 1.26%.

`C=CCN(C(=O)c1csnn1)C(C(=O)NCc1ccccc1)c1ccccc1F` (configuration not stated): the inhibition is 5.11%.

Take `COc1ccc(NC(=S)N2CCC(c3ccccc3)C2)cc1` (configuration not stated): the inhibition was 0.04%.

On to `CCCC(=O)OCC(=O)Nc1ccc([N+](=O)[O-])cc1C#N`, for which the inhibition was 0.66%.

Regarding `O=C1CCc2cc(S(=O)(=O)NCCc3ccccc3)cc3c2N1CC3`, the inhibition was -3.75%.

With `CN1CCN(CC(O)COc2ccc(C(=O)O)cc2)CC1` (configuration not stated), the inhibition was 4%.

With `COc1ccc(C=O)cc1CN1CCCN(Cc2ccccc2F)S1(=O)=O`, the inhibition is 9.36%.

Regarding `C=CCc1cc(C)ccc1OCCOCCC(C(=O)OCC)C(=O)OCC`, the inhibition was -7.06%.

As to `C=CCc1cc(OC)ccc1OCCOCCC(C(=O)OCC)C(=O)OCC`, the inhibition is -13%.

As for `Cc1ccc2[nH]c(C(=O)O)c(-c3ccccc3)c2c1`, the inhibition is 6.59%.

For `O=C(NN=C1CCCC1)c1[nH]c2ccc(Br)cc2c1-c1ccccc1`, the inhibition is 62%.

In the case of `CCOC(=O)Cn1cnc2c(nnn2-c2ccc(C)cc2)c1=O`, the inhibition is -14.9%.

On to `CCC(NC(=O)c1cc(COc2c(F)cccc2F)on1)c1ccncc1` (configuration not stated), for which the inhibition was -2.33%.

Consider `CC(CN1C(C)CCCC1C)OC(=O)c1cccc(F)c1` (configuration not stated), for which the inhibition was 3.14%.

For the compound `CC(C)C1CC(CCN)(Cc2ccccc2)CCO1` (configuration not stated), the inhibition is 1.79%.

`COc1ccc2cc(C#N)c(N3CCOCC3)nc2c1`: the inhibition is 3.82%.

With `COc1ccc2cc(C#N)c(N3CCN(C(=O)c4ccccc4C)CC3)nc2c1`, the inhibition is 11.1%.

With `O=S(=O)(CCN1CCSCC1)c1ccc(Cl)cc1`, the inhibition was -12.2%.
